The list is not random: actives were taken first. Their share in the collection is about 0.38%.
Rab7 wt modul – alters GTP binding to wildtype dog Rab7; GST-Rab7 beads, fluorescent GTP binding, flow cytometry; actives lie on both sides; untreated = 100%, excess cold GTP = 0%; GTP binding activity (percent of control), % at 10 µM; 0.055% of 190,000 active;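 active means fluorescent GTP binding to Rab7 beads changed by at least 20 points from the 100% baseline, either direction, mostly lower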;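 further: median green fluorescence of bound Bodipy-FL-GTP per Rab7 bead population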
Rac1 wt modul – modulators of human Rac1 wildtype GTP binding. AID 757. P63000. GTP binding activity (% of control), % at 10 µM. 0.27% of 190,000 active. GST-Rac1 beads, fluorescent GTP binding, flow cytometry; actives lie on both sides; 0 = cold GTP competed, 100 = untreated;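 active means GTP binding activity at least 20 points away from the 100% control level, either lower or higher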
Cdc42 wt – modulators (inhibitors or activators) of GTP binding to human Cdc42 wildtype; GST-Cdc42 beads, Bodipy-GTP binding, flow cytometry; actives lie on both sides; percent activity (GTP binding), % at 10 µM; 0.2% of 190,000 active; P60953;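 active means percent activity GTP binding at least 20 points away from the 100% baseline, either down as inhibitor or up as activator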;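 further: median bead fluorescence of bound Bodipy-FL-GTP at 100 nM; 0% = excess unlabeled GTP control and 100% = no compound control; below 100% means less GTP binding so inhibitor and above means activator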
Target sequence (P60953 whole entry, looked up): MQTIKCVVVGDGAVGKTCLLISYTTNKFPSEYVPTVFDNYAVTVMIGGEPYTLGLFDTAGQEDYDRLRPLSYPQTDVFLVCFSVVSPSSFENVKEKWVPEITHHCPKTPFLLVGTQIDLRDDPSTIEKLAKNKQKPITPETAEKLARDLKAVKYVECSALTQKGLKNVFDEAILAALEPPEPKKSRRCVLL
Rac1 act GTP bind – alters GTP binding to activated mutant human Rac1 | P63000 | GST-Rac1 activated beads, fluorescent GTP binding, flow cytometry; actives lie on both sides; 100% means binding = to untreated wells | percent activity (GTP binding), % at 10 µM | 0.11% of 190,000 active;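 active means GTP binding at least 20 percentage points away from the 100% baseline, in either direction, so actives lie on both sides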
HRas wt GTP – changes GTP binding to wildtype human HRas; 0.14% of 190,000 active; P01112; GST-Ras wt beads, Bodipy-FL-GTP binding, flow cytometry; actives lie on both sides; GTP binding activity, % at 10 µM; AID 759;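 active means GTP binding activity at least 20% away from the 100% baseline, either lowered as inhibitor or raised as activator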;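 further: 0% = unlabeled GTP competition control and 100% = no-compound control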
Target sequence (P01112 whole entry, looked up): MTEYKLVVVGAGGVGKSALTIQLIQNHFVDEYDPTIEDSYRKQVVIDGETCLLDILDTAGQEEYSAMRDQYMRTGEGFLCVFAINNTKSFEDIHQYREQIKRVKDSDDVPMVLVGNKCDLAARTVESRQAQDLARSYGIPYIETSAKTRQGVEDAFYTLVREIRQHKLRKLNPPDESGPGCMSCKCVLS
Rab2 wt GTP – changes GTP binding to wildtype dog Rab2A, up or down. P61105. GTP binding activity, % at 10 µM. GST-Rab2 wt beads, Bodipy-GTP binding, flow cytometry. 0.19% of 190,000 active;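 active means GTP binding activity at least 20 points away from 100%, either lowered or raised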;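 further: 0% = beads with excess unlabeled GTP and 100% = no-compound control corrected for plate trend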
* = called active by the depositor; ? = inconclusive; [ ] = remark or other dose.

SMILES | Rab7 wt modul | Rac1 wt modul | Cdc42 wt | Rac1 act GTP bind | HRas wt GTP | Rab2 wt GTP
O=C(NNc1nc(-c2ccccc2)c2cc(Br)ccc2n1)c1ccc(S(=O)(=O)N2CCCCC2)cc1 | 99 | 96 | 94 | 93 | 95 | 93
COc1cc(NC(=O)COC(=O)/C=C/c2ccc(Cl)cc2Cl)cc(OC)c1 | 96 | 96 | 99 | 98 | 98 | 96
COc1ccc(-n2c(=S)[nH]c3c(oc4ccccc43)c2=O)cc1 | 98 | 111 | 96 | 98 | 99 | 94
Cc1ccc(NC(=O)C(C)NS(=O)(=O)c2ccc(F)cc2)cc1C (stereo unspecified) | 111 | 113 | 104 | 101 | 103 | 105
O=C(N/N=C/c1ccsc1)c1ccc2ccccc2n1 | 101 | 97 | 94 | 95 | 95 | 98
CCOC(=O)Cc1csc(/N=C/c2c(O)n(-c3ccccc3C(F)(F)F)c(=O)c3ccccc23)n1 | 97 | 99 | 99 | 96 | 97 | 98
CCOC(=O)C1=NOC(CN(c2ccccc2)S(=O)(=O)c2ccc(Cl)cc2)C1 (stereo unspecified) | 98 | 94 | 93 | 92 | 93 | 95
Cc1oc(-c2nc3ccccc3n2C)cc1C(=O)c1ccccc1 | 104 | 98 | 101 | 96 | 98 | 98
Cc1c(Nc2ccc(C=O)cc2)c(=O)n(-c2ccccc2)n1C | 95 | 95 | 95 | 93 | 96 | 94
CCN(CC)c1ccc(-c2nn3c(-c4cccnc4)nnc3s2)cc1 | 88 | 83 | 72* | 84 | 73* | 73*
COc1ccc(C2(CNC(=O)c3cccs3)CCOCC2)cc1 | 94 | 102 | 98 | 96 | 97 | 98
CS(=O)(=O)N1CCN(C(=O)C2c3ccccc3Oc3ccccc32)CC1 | 103 | 121*[activator] | 116 | 102 | 111 | 112
COc1ccc(OCC(=O)N2CCN(S(=O)(=O)c3ccccc3[N+](=O)[O-])CC2)cc1 | 93 | 94 | 93 | 94 | 93 | 94
Cc1ccc(O)c(N=Cc2cc(Cc3ccccc3)cc([N+](=O)[O-])c2O)c1 | 79* | 77* | 76* | 68* | 82 | 74*
O=C(Nc1cccc(Cl)c1)N1CCN(c2ncccn2)CC1 | 108 | 125*[activator] | 114 | 104 | 109 | 111
O=C(/C=C/c1ccccc1)NC(NC(=S)Nc1ccc(C(=O)O)cc1)C(Cl)(Cl)Cl (stereo unspecified) | 88 | 88 | 96 | 91 | 87 | 79*
COc1ccc(/C=N/NC(=O)c2ccco2)cc1Cn1nc(C)c([N+](=O)[O-])c1C | 97 | 95 | 96 | 94 | 96 | 98
N#Cc1c2c(c(-c3ccccc3Cl)[nH]c1=S)CCCC2 | 91 | 80 | 79* | 80 | 85 | 86
CSc1nnc(-c2cc(Br)ccc2N=Cc2c(C)[nH]n(-c3ccccc3)c2=O)c(=O)[nH]1 | 93 | 88 | 78* | 80 | 85 | 81
Cc1cc(C)c2c(n1)sc1c(O)cc(=O)[nH]c12 | 100 | 107 | 104 | 102 | 100 | 103
CCCCn1c(SCC(=O)c2ccccc2)nc2c1c(=O)[nH]c(=O)n2C | 21* | 33* | 38* | 36* | 41* | 36*
CCn1c(=N)c(S(=O)(=O)c2ccccc2)cc2c(=O)n3ccccc3nc21 | 95 | 87 | 88 | 94 | 91 | 89
Cc1ccc(S(=O)(=O)c2cc3c(=O)n4ccccc4nc3n(Cc3ccco3)c2=N)cc1C | 103 | 109 | 108 | 103 | 107 | 103
O=C(N/N=C/c1ccc(-c2ccccc2[N+](=O)[O-])o1)c1cncc(Br)c1 | 89 | 72* | 89 | 89 | 84 | 83
O=C(OCCN1CCCCC1)c1cc2ccccc2o1 | 102 | 123*[activator] | 114 | 102 | 106 | 106
SMILES | Rab7 wt modul | Rac1 wt modul | Cdc42 wt | Rac1 act GTP bind | HRas wt GTP | Rab2 wt GTP
Cn1nc(C(=O)NCc2cccnc2)c2ccccc2c1=O | 96 | 100 | 96 | 98 | 98 | 99
Cc1cccc(NC(=O)CN2C(=O)N/C(=C/c3ccc(-c4cccc(C(=O)O)c4C)o3)C2=O)c1 | 93 | 97 | 93 | 92 | 91 | 92
CCOc1ccc(Cn2c3ccc(OC)cc3c3nc4ccccc4nc32)cc1 | ? | 124*[activator] | 103 | 115 | 119 | 130*[activator]
COc1cc2ncnc(NCc3cccs3)c2cc1OC | 109 | 91 | 95 | 94 | 98 | 98
Cn1c(O)c(C2=c3ccccc3=NC2=O)[nH]c1=S | 94 | 79* | 90 | 90 | 87 | 85
COc1cc2[nH]c(=S)nc(NCc3ccccn3)c2cc1OC | 95 | 76* | 83 | 88 | 83 | 82
Cc1nc2ncccn2c1-c1csc(Nc2ccccc2)n1 | 83 | 60* | 67* | 80 | 59* | 62*
COc1cccc(Nc2ncc(C(=O)O)c3ccccc23)c1 | 95 | 102 | 105 | 100 | 104 | 102
COc1cc(CCNc2ccc3nnc(-c4ccccc4)n3n2)cc(OC)c1OC | 89 | 73* | 73* | 89 | 71* | 74*
CCCc1cc(N2CCN(C(=O)c3ccco3)CC2)n2c(nc3ccccc32)c1C#N | 84 | 84 | 87 | 85 | 81 | 79*
CCCCOC(=O)CSC(=S)N(C)Cc1cccs1 | 100 | 100 | 102 | 101 | 103 | 104
COC(=O)Cc1c(O)ccn(Cc2ccc(OC)c(OC)c2)c1=O | 96 | 101 | 100 | 97 | 98 | 100
Cc1nnc2ccc(-c3cccc(NC(=O)c4ccco4)c3)nn12 | 77* | 56* | 64* | 75* | 65* | 63*
NC(=O)COC(=O)c1cccc2c1-c1ccccc1C2=O | 92 | 72* | 78* | 85 | 81 | 78*
O=C(Oc1c(Br)cc(C(=S)N2CCOCC2)cc1Br)c1ccc(Cl)cc1 | 88 | 80 | 75* | 77* | 80 | 78*
COc1ccc(CCNC(=O)c2ccc(CNc3nc(=S)[nH]c4ccccc34)cc2)cc1OC | 105 | 96 | 102 | 96 | 98 | 101
COc1ccccc1CC(=O)NCCc1ccc(S(N)(=O)=O)cc1 | 100 | 111 | 108 | 102 | 103 | 103
COC(CNC(=O)C1CCCN1C(=O)OCc1ccccc1)OC (stereo unspecified) | 115 | 121*[activator] | 119 | 117 | 115 | 116
COCC(C)n1c(=O)sc2ccccc2c1=O (stereo unspecified) | 98 | 94 | 95 | 96 | 98 | 97
O=C(CCCCCNc1nc(=S)[nH]c2ccccc12)NCCc1ccc(Cl)cc1 | 101 | 87 | 91 | 92 | 92 | 90
COc1cccc(/C=N/Nc2nn3cnnc3c3ccccc23)c1O | 77* | 70* | 58* | 70* | 59* | 60*

Assay outcomes: PubChem, NMMLSC
